The entries come from a sample that favours hits as a whole.
TTR transcr act: increases transthyretin transcription | SH-SY5Y TTR promoter Gaussia luciferase, luminescence; 100% = recombinant luciferase protein wells | activation, % at 16.7 µM | hit rate 1.3% among 92,000;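 active = activation above the mean of all tested compounds plus 3 SD, cut at about 9.5% in these data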;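 also: cells exposed to compounds for one day before reading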
TTR inh HuH7: decreases TTR transcription in HuH7 cells in activator counter-screen; hit rate 4% among 1,100; HuH7 TTR promoter-Gaussia luciferase reporter, luminescence; inhibition, % at 16.7 µM; shares compounds with TTR transcr act; AID 1117279;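 active = average inhibition above the solvent-only control wells' mean plus 3 SD, cut at about 15% in these data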;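 also: inhibitors lower well luminescence so higher value means more inhibition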
TTR up confirm: confirmation of human transthyretin transcription activators; shares compounds with TTR transcr act; SHSY5Y TTR promoter Gaussia luciferase, luminescence; 100% = purified Lucia enzyme wells, no cells; activation, % at 16.7 µM; 1,100 tested, under 10 active;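 active = mean activation above a set limit taken from the earlier primary screen, cut at about 11% in these data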
Of the large screens only hits and unclear results are named; the others gave an inactive call (follow-up assays come after a bar, where shown).

O=C(COc1ccc(F)c(Cl)c1)N[C@H]1CCCN(CC2CC2)C1	none
COc1ccccc1N(CC(=O)NCC1CCCO1)C(=O)CNS(=O)(=O)c1ccc(Cl)cc1 (stereo not given)	none
CS(=O)(=O)N1C[C@]2(c3ccccc3)CC1Cc1ccccc12	none
O=C1c2cccn2CC2Cc3ccccc3N12 (stereo not given)	none
CC(C)CN1C(=O)C[C@]2(C(=O)N(C)c3ccc(NC(=O)C(C)(C)C)cc32)C1c1ccccc1 (stereo not given in full)	none
COc1cccc(CNC2CCC23CCC(C)CC3)c1 (stereo not given)	none
C=CCOc1ccc(/C=C2\SC(=S)N(C(C(=O)O)c3ccccc3)C2=O)cc1 (stereo not given)	none
COC(=O)[C@]12C[C@H](CC(=O)NCc3ccccc3)C(=O)N(Cc3cccc4ccccc34)C1=C[C@H](C(C)(C)C)O[C@@H]2C	none
COc1cc(/C=C/C(=O)OCC(=O)NCCC2=CCCCC2)cc(OC)c1OC	TTR transcr act 10.2 | TTR inh HuH7 inactive | TTR up confirm inactive
O=C(NC12CC3CC(CC(C3)C1)C2)c1cc(F)c(F)cc1Cl	none
O=C(Nc1ccon1)C12CC3CC(C1)CC(n1cnc([N+](=O)[O-])n1)(C3)C2	none
CCOC(=O)C1CCN(C(=O)C(C)(C)NC(=O)Nc2ccc(N(C)C)cc2)CC1	none
Cc1cc(Nc2ccc3c(c2)OCCO3)c2cccc(C)c2n1	none
CC(=O)N1CCN(c2cc(-c3ccco3)nc3cc(-c4ccccc4)nn23)CC1	none
C[C@H]1CN(S(=O)(=O)C(C)(C)C)[C@@H](CCO)/C1=C\CCO	none
O=C(Nc1cccc(F)c1)c1cc(S(=O)(=O)N2CCC(C(=O)O)CC2)ccc1F	none
COC(=O)[C@]12C[C@H](CC(=O)N3CCC(c4ccccc4)CC3)C(=O)N(CCc3ccc(OC)c(OC)c3)C1=C[C@H](COCc1ccccc1)O[C@@H]2C	none
Cc1cc(C)cc(NC(=O)OC2CC3CC2[C@H]2CCCCN2[C@H]3Cc2ccccc2)c1 (stereo not given in full)	none
O=C(CCCSc1nc2ccccc2[nH]1)Nc1ccccc1	none
CCOc1ccc(C(=O)NC2CCN(C(=O)NCc3ccccc3)CC2)cc1	none
CCOc1ccccc1NC(=O)CN(C)S(=O)(=O)c1ccc2[nH]c(=O)oc2c1	TTR transcr act 12 | TTR inh HuH7 inactive | TTR up confirm inactive
Cc1ccc(-c2cc(-c3ccccc3)nc(NN)n2)cc1	none
Cc1ccc(CCNC(=O)C2CCC(CNc3c(N4CCC(C)CC4)c(=O)c3=O)CC2)cc1 (stereo not given)	TTR transcr act 22.6 | TTR inh HuH7 inactive | TTR up confirm inactive
CN(C)S(=O)(=O)c1cccc(NC(=O)COC(=O)c2cn(-c3ccccc3)nc2-c2ccccc2)c1	TTR transcr act 15 | TTR inh HuH7 inactive | TTR up confirm inactive
COc1ccc(C(=O)NNC(=O)C(=O)Nc2ccc(C)c(Cl)c2)cc1	none
O=C(OCc1cn(Cc2cc(F)ccc2F)nn1)N1CCOCC1	none
CCOc1ccccc1NC(=O)Cn1cnc2c(cnn2-c2ccc(C)c(C)c2)c1=O	TTR transcr act 10.9 | TTR inh HuH7 inactive | TTR up confirm inactive
CC(c1ccccc1)N1CC[C@H]2C=CC[C@@H](C(=O)Nc3cccc(Cl)c3)[C@H]2C1=O (stereo not given in full)	none
CCOC(=O)C1=C(c2ccccc2)NC(=O)NC1c1ccc(N(C)C)cc1 (stereo not given)	TTR transcr act 14.0 | TTR inh HuH7 inactive | TTR up confirm inactive
CC(=O)c1cc(-c2ccc(Cl)c(Cl)c2)c(=O)n2c1CCC2	none
CCCCCCC(=O)Oc1cccc(C2=CC(=O)CC(C)(C)C2=O)c1	TTR transcr act 9.7 | TTR inh HuH7 inactive | TTR up confirm inactive
CC(C)c1ccc(NC(=O)O[C@@H]2CC[C@@]34CCCN3C(=O)CCC[C@H]4C2)cc1	none
Cc1noc(NC(=O)c2ccccc2C(F)(F)F)c1C#N	TTR transcr act 11.7 | TTR inh HuH7 inactive | TTR up confirm inactive
COC(=O)[C@]12C[C@H](CC(=O)NCCC(C)C)C(=O)N(Cc3ccc(Cl)cc3Cl)C1=C[C@H](COCc1ccccc1)O[C@@H]2C	none
CCn1c(O)c(N=NC(=O)c2cccs2)c2ccccc21	none
CCN1C(=O)[C@H]2[C@H]3CN=C(SCc4ccc(C(=O)OC)cc4)N3[C@@](Cc3ccccc3)(C(=O)OC)[C@H]2C1=O	none
COc1cc(C(=O)NC(C)c2cccc3ccccc23)cc(OC)c1OC (stereo not given)	TTR transcr act 18.4 | TTR inh HuH7 inactive | TTR up confirm inactive
CSCC[C@H](NC(=O)[C@H]1CC[C@H](CNC(=O)[C@@H]2CCCN2)CC1)C(=O)O	none
CN(CCc1ccccc1)C(=O)c1ccc(NC(=O)Cc2cccc(NC(=O)C3CCN(C(=O)C4CCCCC4)CC3)c2)cc1	TTR transcr act 11 | TTR inh HuH7 inactive | TTR up confirm inactive
O=C(OCCn1c(=S)sc2ccccc21)c1ccccc1	none
C#CCNC(=O)CSCc1nc(-c2ccc(OCC)cc2)oc1C	none
OCCC#Cc1c(-c2ccsc2)sc2ccccc12	TTR transcr act 10.0 | TTR inh HuH7 inactive | TTR up confirm inactive
CC(C)C[C@H](NC1(C(=O)NC2CCCCC2)CCN(C(=O)OC(C)(C)C)CC1)C(=O)NCCc1c[nH]c2ccccc12	none
CC1=C(C(=O)Nc2cccc(C(=O)NC(C)c3ccccc3)c2)SCCO1 (stereo not given)	TTR transcr act 11 | TTR inh HuH7 inactive | TTR up confirm inactive
Cc1ccc(OCCOc2ccc(Cl)cc2Cl)c(Br)n1	none
O=C(NNC(=O)c1ccco1)c1ccc(NS(=O)(=O)c2cccs2)cc1	TTR transcr act 14 | TTR inh HuH7 inactive | TTR up confirm inactive
O=S1(=O)c2c(NCc3ccco3)cccc2Oc2ccccc2CN1Cc1cn(Cc2ccc(Cl)cc2)nn1	none
CC1(c2nnnn2Cc2ccccc2)CCCCC(=O)N1Cc1cccs1 (stereo not given)	none
C=C1C(=O)[C@]23C[C@H]1CC[C@H]2[C@]1(C)CCC[C@@](C)(C(=O)OC)[C@H]1C[C@@H]3O	none
CCN(c1ccccc1)S(=O)(=O)c1ccc(F)cc1	none
COC(=O)[C@]12C[C@H](CC(=O)NCc3cccc4ccccc34)C(=O)N(CCc3ccc(OC)c(OC)c3)C1=C[C@H](C(C)C)O[C@@H]2C1CC1	none
CC(=O)c1csc(-c2ccccc2)n1	none
CCC[C@H]1[C@@H](OC(=O)NCc2cccc(C(F)(F)F)c2)CC[C@@]23CCCN2C(=O)CCC[C@@H]13	none
O=C(NC(=O)c1ccccc1Cl)Nc1ccc(-c2cnco2)cc1	none
CC(=O)N(C)c1ccc(N=Nc2c(C)[nH]n(-c3ccccc3)c2=O)cc1	TTR transcr act 11.3 | TTR inh HuH7 inactive | TTR up confirm inactive
CCOc1ccc(-n2c(SCC(=O)Nc3ccc4c(c3)OCCO4)nc3c(c2=O)SCC3)cc1	none
CCc1nccn1CC(=O)c1ccc(O)c(O)c1	none
CC(C)(C)OC(=O)N1CCC(N[C@@H](Cc2ccccc2)C(=O)NCCc2c[nH]c3ccccc23)(C(=O)NC2CCCCC2)CC1	none
O=C1CCC[C@H]2Cc3nc4ccccc4cc3C[C@]23CCCN13	none
O=C(NC(=S)Nc1ccccc1N1CCOCC1)c1ccc(Br)cc1	none
COc1ccc(C(=O)NCC(=O)OCC(=O)NCCC2=CCCCC2)cc1	none
CCCCC(=O)Nc1ccc(Br)cn1	none

Assay outcomes deposited in PubChem BioAssay by The Scripps Research Institute Molecular Screening Center.
